Hit rate of the full screen: of about 65,000 compounds, about 2,100 (3.2%) showed an effect of 50% or more. The median lay at about -52%. This is one part of a sample in which strong results are shown more often than they occur.

For this assay, the system named is Plasmodium falciparum. As to the kind of experiment: Screen against P. falciparum Asexual Blood Stage (ABS), at 5uM. The format is functional, Dd2. The following applies: tested at 5 uM.
On to `O=C(COc1ccccc1)N1C[C@@H](O)[C@H](N2CCCC2)C1`, for which the INHIBITION stood at -15.5%.

On to `CN(C)CC(=O)N1CCC2(CCc3cc(-c4cccnc4)ccc32)CC1`, for which the INHIBITION is on record as 80.1%.

`CO[C@@H]1CCN(Cc2ccoc2)C[C@@H]1Cc1ccccc1`: the INHIBITION is recorded as 89%.

For the compound `CNc1nc(C)cc(NC2CCCN(C3Cc4ccccc4C3)C2)n1` (stereo not given), the INHIBITION was 89.5%.

`Cc1cc(N2CCOC(c3ccccn3)C2)nc(N)n1` (stereo not given): the INHIBITION was 75.1%.

Regarding `CN(c1ncccc1C#N)C1CCN(CCc2ccncc2)CC1`, the INHIBITION is reported as 30.8%.

For the compound `Cc1cc(N2CCCC(c3[nH]ncc3Cc3ccccc3)C2)nc(N)n1` (stereo not given), the INHIBITION worked out at 73.6%.

As for `CCc1[nH]c2c(CNc3cc(C)nc(NC)n3)cc(C)cc2c1C`, the INHIBITION is reported as 85.1%.

Regarding `CC(O)CN1CCC(CNCc2ccc(OC(F)(F)F)cc2)CC1` (stereo not given), the INHIBITION was 86.9%.

Consider `c1cnc(NC[C@H]2OC[C@@H]3CCN(Cc4ccsc4)C[C@@H]32)nc1`, for which the INHIBITION was determined as -30.5%.

For the compound `CCC(O)CN1CCN(C(=O)Cc2ccc(C)nc2)CC1` (stereo not given), the INHIBITION is reported as 36.3%.

For the compound `O=C(NCCc1ccncc1)[C@H]1CC[C@@H]2[C@@H](CCN2CC2CC2)O1`, the INHIBITION turned out to be -3.59%.

Take `OC1(CN2CCC(Oc3cccc(C(F)(F)F)c3)CC2)CCNC1` (stereo not given): the INHIBITION amounted to 90.3%.

As to `CS(=O)(=O)N1CCC2(CCCN(Cc3ccccn3)C2)C1` (stereo not given), the INHIBITION was -32.2%.

As for `C1CCC(c2nc3c(c(N4CCN5CCCC5C4)n2)CCNCC3)C1` (stereo not given), the INHIBITION amounted to 77.4%.

Consider `CC(Cc1c(F)cccc1F)NC(=O)CSCC(N)=O` (stereo not given), for which the INHIBITION was found to be -46.4%.

In the case of `CNc1nc(C(=O)N2C[C@@H]3CCN(C)[C@@H]3C2)cs1`, the INHIBITION is -94.9%.

For the compound `O[C@@]1(CNCCCNc2cccnc2)CCCN2CCCC[C@@H]21`, the INHIBITION is recorded as -52.8%.

`CCS(=O)(=O)NC[C@]12COC[C@H]1CN(Cc1cccnc1)C2`: the INHIBITION was -97.3%.

In the case of `Cc1csc(C2CCCCN2C(=O)c2cc(C(C)C)[nH]n2)n1` (stereo not given), the INHIBITION worked out at 76.4%.

As to `c1cnc(N2CCCC3(CCN(Cc4ccncc4)C3)C2)nc1` (stereo not given), the INHIBITION is given as -63.1%.

`NCC1Cc2cc(Oc3cc(F)c(CN4CCCC4)c(F)c3)ccc2O1` (stereo not given): the INHIBITION is given as 77.8%.

For `NC(=O)CN1CCC(Nc2ccnc3ccc(Cl)cc23)CC1`, the INHIBITION amounted to 94.4%.

Take `Cc1cnc(C(=O)N2C[C@H]3CN(Cc4cccnc4)C[C@H]3C2)cn1`: the INHIBITION amounted to -8.02%.

As for `CC(C)(C)c1cc(=O)[nH]c(C2(N)CCCC2)n1`, the INHIBITION is given as -59.9%.

Take `O=C1CC2(CCNCC2)C(=O)N1c1cccc(F)c1`: the INHIBITION was -155%.

`Cc1cccc2c1ccn2CC(=O)NC[C@@H]1CCCN2CCCC[C@H]12`: the INHIBITION came to 70.9%.

On to `COc1ccc(CCN)cc1-c1ccc(O)cc1`, for which the INHIBITION was 85.6%.

As for `CCN(CC)C(CNC(=O)c1c(C)noc1C(C)C)c1ccsc1` (stereo not given), the INHIBITION was 78.7%.

Turning to `Cc1cc(NC2CC3(CCN(Cc4csc(C)n4)C3)C2)ncn1` (stereo not given), the INHIBITION is listed as -142%.

Turning to `O=C1N(Cc2cccnc2)CCC12CCCNC2` (stereo not given), the INHIBITION was -85.5%.

In the case of `COCCN1CCN(Cc2ccco2)Cc2ccc(C)nc21`, the INHIBITION is -85%.

On to `O=C(C1CCN(S(=O)(=O)N2CCCC2)CC1)N1CCC2(CC1)OCCO2`, for which the INHIBITION was -133%.

As to `CCn1cc(C2=CCN(CCCOc3ccccc3)CC2)cn1`, the INHIBITION was 82%.

Take `COCc1cncc2c1CCN(Cc1ccccn1)C2`: the INHIBITION is recorded as -65.2%.

Regarding `CC(Cn1cccn1)NCC(=O)NC1CCOCC1` (stereo not given), the INHIBITION is -32.4%.

On to `Cc1nnc(N2CCCC3(CN(Cc4ccncc4)CCO3)C2)o1` (stereo not given), for which the INHIBITION was -78.8%.

On to `O=C1CC[C@@H]2[C@@H](CCN2Cc2ccncc2)N1c1ccccc1`, for which the INHIBITION is on record as -11.8%.

As to `O=C(c1ccc[nH]1)N1CCCC2(CCCN2Cc2cccnc2)C1` (stereo not given), the INHIBITION was -53.7%.

As for `Cc1csc(C2(NCC(O)COC(C)C)CCCC2)n1` (stereo not given), the INHIBITION is reported as -14.1%.

As to `O=C1N(c2cccnc2)CCC12CCCN(Cc1ccco1)C2` (stereo not given), the INHIBITION is -5.52%.

With `COCCN1CCN(S(=O)(=O)C2CC2)Cc2ccc(C)nc21`, the INHIBITION was -12%.

Consider `NCC1(c2cccc(C(F)(F)F)c2)CCCCC1`, for which the INHIBITION was found to be 2.74%.

On to `O=C(c1ccco1)N1CCN2C[C@H](OCc3cccnc3)C[C@H]2C1`, for which the INHIBITION was -180%.

As for `COC(=O)N1CCC(Nc2ccc(C#N)c(Cl)c2)C1` (stereo not given), the INHIBITION was 22.4%.

On to `CC(C)N1CCC2(CCN(C(=O)c3cccnc3)CC2)C1`, for which the INHIBITION is 5.83%.

With `Cc1cccc(CN2CCC(NCC3CNc4cc(C)nn4C3)CC2)c1` (stereo not given), the INHIBITION is 86.5%.

In the case of `COCCN1CCC2(COCc3cnc(-c4ccccc4)nc32)C1` (stereo not given), the INHIBITION worked out at 31.2%.

For `Cc1nccc([C@@H]2C[C@@H]3CCN(Cc4cccs4)C[C@H]3O2)n1`, the INHIBITION was -92.1%.

As for `OCCN1CCN(Cc2cc3c(cc2Br)OCCO3)CC1`, the INHIBITION is 1.48%.

As to `O=C(c1cn(Cc2ccccc2)c2ncccc12)N1CCOCC1`, the INHIBITION is -68.2%.

Take `COc1ccc(CNC(C)c2ccc(Cl)cc2)c(OC)c1OC` (stereo not given): the INHIBITION came to 80.9%.

With `Fc1ccc2c(c1)C1(CCNCC1)CC2OCC1CC1` (stereo not given), the INHIBITION is recorded as 70.1%.

Regarding `COc1cccc(CN2CCC(CO)(Cc3ccc(Cl)cc3)CC2)c1O`, the INHIBITION stood at 89.5%.

For `Cc1noc([C@H]2C[C@H]3OCC[C@H]3N(Cc3ccncc3)C2)n1`, the INHIBITION was -164%.

For `Cc1ccc(CN2C[C@@H]3CCN(Cc4cccnc4)C(=O)[C@H]3C2)s1`, the INHIBITION is given as -93.5%.

With `CN1CCc2c(C#N)c(NCCCO)n3cnnc3c2C1`, the INHIBITION is -82.4%.

Turning to `Fc1cnccc1CN1CCC2(CCNCC2)C1`, the INHIBITION is given as -66.9%.

Regarding `Fc1cccnc1O[C@@H]1CC[C@H]2[C@H]1OCCN2Cc1nccs1`, the INHIBITION was -91.9%.

On to `Cc1noc(C)c1CN1C[C@@H]2CN(C(=O)c3cscn3)C[C@@H]2C1`, for which the INHIBITION is -82.3%.

On to `CCNC(=O)c1cn(C(C)(C)C)c2ncccc12`, for which the INHIBITION came out at 5.57%.

Consider `CC(c1cn2ncsc2n1)n1cc2[nH]cccc-2c1=O` (stereo not given), for which the INHIBITION was -131%.

Consider `CN1CCCCC1c1ncc2c(n1)CCN(CCCc1ccccc1)C2` (stereo not given), for which the INHIBITION is reported as 89.2%.

For `COc1cc(CNCC(O)c2ccccc2F)cc2c1OCO2` (stereo not given), the INHIBITION was 78%.

As for `c1cc(CN2CCOC3(CCCC3)C2)no1`, the INHIBITION is listed as -101%.
